# Laboratory results as given in PubChem BioAssay (NCATS).
# Assay: qHTS profiling for inhibitors of Plasmodium falciparum (3D7) proliferation (AID 743322);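 also: infected erythrocytes exposed to compound for 72 h before lysis; 100% = DMSO vehicle wells and 0% = 0.29 µM artemisinin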
# Details: P. falciparum 3D7 proliferation; at 28.7 µM (top of the series)
# In short: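 Erythrocytes infected with P. falciparum (0.3% parasitemia, 2.5% hematocrit) incubated with compounds 72 h at 37 C, 5% CO2. Lysis with saponin/Triton buffer containing SYBR Green I, overnight at room temperature in the dark; DNA fluorescence (485/535 nm) normalised to 0.29 uM artemisinin and DMSO.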
row,SMILES,remaining parasite growth % (stronger effect = lower value) [%]
1,O=C([C@H](Cc1ccc(O[S+](=O)([O-])c2ccccn2)cc1)N[S+](=O)([O-])c1cccnc1)N1CCN(c2ccccc2)CC1,17.8
2,O=C([C@H](Cc1ccc(O[S+](=O)([O-])c2cccc3cccnc23)cc1)N[S+](=O)([O-])c1cccc2cnccc12)N1CCN(c2ccccc2)CC1,-0.402
3,O=C(OCc1ccccc1)N1CCN(C(=O)[C@H](Cc2ccc(O[S+](=O)([O-])c3cccc4cnccc34)cc2)N[S+](=O)([O-])c2cccc3cnccc23)CC1,-0.959
4,O=C([C@H](Cc1ccc(O[S+](=O)([O-])c2cccc3cnccc23)cc1)N[S+](=O)([O-])c1cccnc1)N1CCN(c2ccccc2)CC1,-1.25
5,CC(C)(C)OC(=O)N[C@@H](Cc1ccc(O[S+](=O)([O-])c2cccc3cccnc23)cc1)C(=O)N1CCN(c2ccccc2)CC1,-0.907

# Assay: qHTS profiling for inhibitors of Plasmodium falciparum (DD2) proliferation (AID 743323)
# Details: lower = more inhibition; at 28.7 µM (top of the series)
# In short: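 1536-well qHTS; infected RBCs 0.3% parasitemia/2.5% Hct final; cpd 72 h 37 C 5% CO2; lysis buffer + SYBR Green I, o/n RT dark; FI 485/535; norm. to 0.29 uM artemisinin and DMSO, plate-stack corrected.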
row,SMILES,"activity, percent of control [%]"
1,O=C([C@H](Cc1ccc(O[S+](=O)([O-])c2ccccn2)cc1)N[S+](=O)([O-])c1cccnc1)N1CCN(c2ccccc2)CC1,17.9
2,O=C([C@H](Cc1ccc(O[S+](=O)([O-])c2cccc3cccnc23)cc1)N[S+](=O)([O-])c1cccc2cnccc12)N1CCN(c2ccccc2)CC1,1.4
3,O=C(OCc1ccccc1)N1CCN(C(=O)[C@H](Cc2ccc(O[S+](=O)([O-])c3cccc4cnccc34)cc2)N[S+](=O)([O-])c2cccc3cnccc23)CC1,0.261
4,O=C([C@H](Cc1ccc(O[S+](=O)([O-])c2cccc3cnccc23)cc1)N[S+](=O)([O-])c1cccnc1)N1CCN(c2ccccc2)CC1,0.979
5,CC(C)(C)OC(=O)N[C@@H](Cc1ccc(O[S+](=O)([O-])c2cccc3cccnc23)cc1)C(=O)N1CCN(c2ccccc2)CC1,-0.148

# Assay: qHTS profiling for inhibitors of Plasmodium falciparum (HB3) proliferation (AID 743324);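 also: 100% = DMSO vehicle wells and 0% = artemisinin-treated control wells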
# Details: Plasmodium falciparum HB3 blood-stage proliferation; at 28.7 µM (top of the series)
# In short: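 P. falciparum HB3 grown in erythrocytes (0.3% parasitemia, 2.5% hematocrit final) with compound for 72 h at 37 C, 5% CO2. Parasite DNA detected by SYBR Green after saponin/triton lysis overnight; normalized to 0.29 uM artemisinin and DMSO.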
row,SMILES,"remaining proliferation (% of control), lower = more inhibition [%]"
1,O=C([C@H](Cc1ccc(O[S+](=O)([O-])c2ccccn2)cc1)N[S+](=O)([O-])c1cccnc1)N1CCN(c2ccccc2)CC1,2.38
2,O=C([C@H](Cc1ccc(O[S+](=O)([O-])c2cccc3cccnc23)cc1)N[S+](=O)([O-])c1cccc2cnccc12)N1CCN(c2ccccc2)CC1,0.212
3,O=C(OCc1ccccc1)N1CCN(C(=O)[C@H](Cc2ccc(O[S+](=O)([O-])c3cccc4cnccc34)cc2)N[S+](=O)([O-])c2cccc3cnccc23)CC1,-0.068
4,O=C([C@H](Cc1ccc(O[S+](=O)([O-])c2cccc3cnccc23)cc1)N[S+](=O)([O-])c1cccnc1)N1CCN(c2ccccc2)CC1,-0.812
5,CC(C)(C)OC(=O)N[C@@H](Cc1ccc(O[S+](=O)([O-])c2cccc3cccnc23)cc1)C(=O)N1CCN(c2ccccc2)CC1,-0.0202
